# Assay results from the supplement of paper PMC10646978.
# ± gives the standard deviation.
# Legend:
# Conditions in all cases: modulator concentration 10 µM
# [1] = test system: RAW-Dual (murine macrophage reporter line); assay: NF-kB reporter (SEAP) activity fold change vs agonist alone; higher = enhanced NF-kB activity
# Outline: (§1)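 RAW-Dual murine macrophage reporter cells were seeded at 50 000 per well in 384-well plates and pre-incubated 1 hour at 37 °C with compound pin-transferred to 10 μM final. After 1 hour, a PRR agonist was added and cells incubated overnight. Supernatant NF-κB (SEAP, QUANTI-Blue, 620 nm absorbance) and IRF (Lucia luciferase, QUANTI-Luc, luminescence) signals were divided by the mean agonist-only control on the same plate to give fold change. Two replicate plates were averaged, with errors by propagation.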
# [2] = test system: RAW-Dual (murine macrophage reporter line); assay: IRF reporter (Lucia luciferase) activity fold change vs agonist alone; higher = enhanced IRF activity
# Outline: as §1
# [3] = test system: RAW-Dual (murine macrophage reporter line); assay: viability score (confluency relative to resting cells, overnight) (fraction); higher = more viable, active = viable (0.7 or more)
# Outline: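 Compound was added at a final 10 μM to RAW-Dual macrophages in 384-well plates and left overnight. Confluency was imaged with IncuCyte, and two masks were generated in IncuCyte software over all imaged wells. Each viability score is confluency relative to resting cells, and a compound met the cutoff only when both masks were above 70% of resting cells.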
# [4] = agonist: CpG ODN 1826 0.5 ug/mL
smiles,measurement,setting,value
CC(C)Cc1ccc(C(C)C(=O)O)cc1.NCCCC[C@H](N)C(=O)O (stereo not given),NF-kB reporter,[1]; [4],1.11 ± 0.26
same,NF-kB reporter,[1]; agonist: LPS 0.1 ug/mL,0.97 ± 0.05
same,NF-kB reporter,[1]; agonist: MPLA […],0.963 ± 0.064
same,IRF reporter,[2]; agonist: 3'3'-cGAMP 10 ug/mL,0.903 ± 0.032
same,IRF reporter,[2]; agonist: LPS 0.1 ug/mL,1.47 ± 0.16
same,IRF reporter,[2]; agonist: MPLA […],1.41 ± 0.18
same,viability score,[3],0.536 (inactive)
Br.Cc1ccc(Sc2ccccc2N2CCNCC2)c(C)c1,NF-kB reporter,[1]; [4],0.328 ± 0.078
same,NF-kB reporter,[1]; agonist: LPS 0.1 ug/mL,0.944 ± 0.11
same,NF-kB reporter,[1]; agonist: MPLA […],1.78 ± 0.15
same,IRF reporter,[2]; agonist: 3'3'-cGAMP 10 ug/mL,0.491 ± 0.057
same,IRF reporter,[2]; agonist: LPS 0.1 ug/mL,1.27 ± 0.32
same,IRF reporter,[2]; agonist: MPLA […],1.03 ± 0.12
same,viability score,[3],0.527 (inactive)
O=C1c2cccc3c2[C@H](CCC3)CN1[C@@H]1CN2CCC1CC2 [Prestw-1783],NF-kB reporter,[1]; [4],0.953 ± 0.06
same,NF-kB reporter,[1]; agonist: LPS 0.1 ug/mL,0.913 ± 0.13
same,NF-kB reporter,[1]; agonist: MPLA […],0.788 ± 0.031
same,IRF reporter,[2]; agonist: 3'3'-cGAMP 10 ug/mL,0.63 ± 0.024
same,IRF reporter,[2]; agonist: LPS 0.1 ug/mL,0.824 ± 0.044
same,IRF reporter,[2]; agonist: MPLA […],0.752 ± 0.08
same,viability score,[3],0.995 (active)
CCOC(=O)N1CCN(C(=O)C2CCN(Cc3ccc(C)o3)CC2)CC1,NF-kB reporter,[1]; [4],0.941 ± 0.15
same,NF-kB reporter,[1]; agonist: LPS 0.1 ug/mL,1.04 ± 0.089
same,NF-kB reporter,[1]; agonist: MPLA […],0.98 ± 0.08
same,IRF reporter,[2]; agonist: 3'3'-cGAMP 10 ug/mL,1.02 ± 0.051
same,IRF reporter,[2]; agonist: LPS 0.1 ug/mL,1.26 ± 0.3
same,IRF reporter,[2]; agonist: MPLA […],1.41 ± 0.3
same,viability score,[3],0.991 (active)
CC(C)n1cnc(S(=O)(=O)N2CCC(S(=O)(=O)c3nccn3C)CC2)c1,NF-kB reporter,[1]; [4],0.36 ± 0.028
same,NF-kB reporter,[1]; agonist: LPS 0.1 ug/mL,0.842 ± 0.067
same,NF-kB reporter,[1]; agonist: MPLA […],0.663 ± 0.048
same,IRF reporter,[2]; agonist: 3'3'-cGAMP 10 ug/mL,0.935 ± 0.026
same,IRF reporter,[2]; agonist: LPS 0.1 ug/mL,1.34 ± 0.14
same,IRF reporter,[2]; agonist: MPLA […],1.14 ± 0.084
same,viability score,[3],0.878 (active)
CN1C(C(=O)Nc2ccccn2)=C(O)c2sc(Cl)cc2S1(=O)=O,NF-kB reporter,[1]; [4],0.744 ± 0.047
same,NF-kB reporter,[1]; agonist: LPS 0.1 ug/mL,0.896 ± 0.094
same,NF-kB reporter,[1]; agonist: MPLA […],1.08 ± 0.11
same,IRF reporter,[2]; agonist: 3'3'-cGAMP 10 ug/mL,0.955 ± 0.043
same,IRF reporter,[2]; agonist: LPS 0.1 ug/mL,1.43 ± 0.22
same,IRF reporter,[2]; agonist: MPLA […],1.72 ± 0.59
same,viability score,[3],0.967 (active)
NC(=O)c1ncn(C2OC(CO)C(O)C2O)n1 (stereo not given),NF-kB reporter,[1]; [4],1.17 ± 0.089
same,NF-kB reporter,[1]; agonist: LPS 0.1 ug/mL,1.16 ± 0.058
same,NF-kB reporter,[1]; agonist: MPLA […],1.04 ± 0.03
same,IRF reporter,[2]; agonist: 3'3'-cGAMP 10 ug/mL,1.02 ± 0.075
same,IRF reporter,[2]; agonist: LPS 0.1 ug/mL,0.951 ± 0.11
same,IRF reporter,[2]; agonist: MPLA […],0.922 ± 0.072
same,viability score,[3],0.999 (active)
O=C1c2ccccc2C(=O)C1c1ccccn1,NF-kB reporter,[1]; [4],0.912 ± 0.069
same,NF-kB reporter,[1]; agonist: LPS 0.1 ug/mL,1.08 ± 0.087
same,NF-kB reporter,[1]; agonist: MPLA […],0.993 ± 0.021
same,IRF reporter,[2]; agonist: 3'3'-cGAMP 10 ug/mL,0.897 ± 0.055
same,IRF reporter,[2]; agonist: LPS 0.1 ug/mL,0.976 ± 0.075
same,IRF reporter,[2]; agonist: MPLA […],0.95 ± 0.091
same,viability score,[3],0.987 (active)
CN(C)CC#CCNC(=O)Nc1ccc(C(F)(F)F)cc1,NF-kB reporter,[1]; [4],0.935 ± 0.33
same,NF-kB reporter,[1]; agonist: LPS 0.1 ug/mL,0.899 ± 0.045
same,NF-kB reporter,[1]; agonist: MPLA […],0.874 ± 0.058
same,IRF reporter,[2]; agonist: 3'3'-cGAMP 10 ug/mL,0.425 ± 0.016
same,IRF reporter,[2]; agonist: LPS 0.1 ug/mL,1.06 ± 0.22
same,IRF reporter,[2]; agonist: MPLA […],1.22 ± 0.13
same,viability score,[3],1 (active)
CCS(=O)(=O)O.COC(=O)c1ccc2c(c1)NC(=O)/C2=C(\Nc1ccc(N(C)C(=O)CN2CCN(C)CC2)cc1)c1ccccc1,NF-kB reporter,[1]; [4],0.115 ± 0.027
same,NF-kB reporter,[1]; agonist: LPS 0.1 ug/mL,0.886 ± 0.044
same,NF-kB reporter,[1]; agonist: MPLA […],2.23 ± 0.18
same,IRF reporter,[2]; agonist: 3'3'-cGAMP 10 ug/mL,0.036 ± 0.002
same,IRF reporter,[2]; agonist: LPS 0.1 ug/mL,0.177 ± 0.025
same,IRF reporter,[2]; agonist: MPLA […],0.241 ± 0.028
same,viability score,[3],0.839 (active)
COc1cc2c(cc1OC)C1C(=O)c3ccc4c(c3OC1CO2)C=CC(C)(C)O4 (stereo not given),NF-kB reporter,[1]; [4],0.92 ± 0.071
same,NF-kB reporter,[1]; agonist: LPS 0.1 ug/mL,0.99 ± 0.096
same,NF-kB reporter,[1]; agonist: MPLA […],1.55 ± 0.14
same,IRF reporter,[2]; agonist: 3'3'-cGAMP 10 ug/mL,0.853 ± 0.04
same,IRF reporter,[2]; agonist: LPS 0.1 ug/mL,1.62 ± 0.26
same,IRF reporter,[2]; agonist: MPLA […],2.12 ± 0.42
same,viability score,[3],0.986 (active)
CCN(CC)CCN1C(=O)C(O)=C(C(=O)c2ccc(C)cc2)C1c1ccccc1 (stereo not given),NF-kB reporter,[1]; [4],0.996 ± 0.078
same,NF-kB reporter,[1]; agonist: LPS 0.1 ug/mL,0.974 ± 0.064
same,NF-kB reporter,[1]; agonist: MPLA […],0.893 ± 0.041
same,IRF reporter,[2]; agonist: 3'3'-cGAMP 10 ug/mL,0.827 ± 0.059
same,IRF reporter,[2]; agonist: LPS 0.1 ug/mL,0.999 ± 0.11
same,IRF reporter,[2]; agonist: MPLA […],0.896 ± 0.2
same,viability score,[3],0.996 (active)
O=C(C=Cc1ccc(Br)cc1)c1c(-c2ccccc2)c2cc(Cl)ccc2[nH]c1=O,NF-kB reporter,[1]; [4],0.876 ± 0.068
same,NF-kB reporter,[1]; agonist: LPS 0.1 ug/mL,0.792 ± 0.055
same,NF-kB reporter,[1]; agonist: MPLA […],1.03 ± 0.099
same,IRF reporter,[2]; agonist: 3'3'-cGAMP 10 ug/mL,0.858 ± 0.039
same,IRF reporter,[2]; agonist: LPS 0.1 ug/mL,1.4 ± 0.09
same,IRF reporter,[2]; agonist: MPLA […],1.5 ± 0.16
same,viability score,[3],0.997 (active)
CC(=O)OCCN(CCOC(C)=O)c1c(C)[nH]c(=O)[nH]c1=O,NF-kB reporter,[1]; [4],0.864 ± 0.067
same,NF-kB reporter,[1]; agonist: LPS 0.1 ug/mL,0.809 ± 0.079
same,NF-kB reporter,[1]; agonist: MPLA […],0.994 ± 0.089
same,IRF reporter,[2]; agonist: 3'3'-cGAMP 10 ug/mL,0.976 ± 0.05
same,IRF reporter,[2]; agonist: LPS 0.1 ug/mL,1.52 ± 0.093
same,IRF reporter,[2]; agonist: MPLA […],1.7 ± 0.17
same,viability score,[3],1.02 (active)
O=C1C(Cl)=C(N2CCCCC2)C(=O)N1c1ccc(Cl)c(Cl)c1,NF-kB reporter,[1]; [4],0.687 ± 0.14
same,NF-kB reporter,[1]; agonist: LPS 0.1 ug/mL,1.07 ± 0.084
same,NF-kB reporter,[1]; agonist: MPLA […],1 ± 0.15
same,IRF reporter,[2]; agonist: 3'3'-cGAMP 10 ug/mL,0.911 ± 0.047
same,IRF reporter,[2]; agonist: LPS 0.1 ug/mL,1.09 ± 0.11
same,IRF reporter,[2]; agonist: MPLA […],1.22 ± 0.27
same,viability score,[3],1 (active)
